Source: PubChem BioAssay (Sanford-Burnham Center for Chemical Genomics)
In the library only some 4% were active in any assay of this set; here they are far more common.
tim23-1 inh: inhibits growth of tim23-1 mutant yeast; S. cerevisiae tim23-1 growth, BacTiter-Glo luminescence, 24 h; inhibition, % at 20 µM; AID 463212; hit rate 1.3% among 330,000;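 active = growth inhibition of the mutant yeast at or above 50%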;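 note: temperature-sensitive mutant grown at 25 °C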
NALP1 yeast inh: NALP1 inhibition. S. cerevisiae NALP1/ASC/caspase-1 growth, X-gal OD620, 72 h. inhibition, % at 10 µM. AID 2071. hit rate 0.61% among 280,000; in the data active = inhibition mostly above about 24%, no sharp cut-off; inactive = mostly below about 32%
TIM10 inh: TIM10 yeast growth inhibition; S. cerevisiae TIM10 strain growth, BacTiter-Glo luminescence, 24 h; inhibition, % at 10 µM; hit rate 1.4% among 330,000;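 active = inhibition of 40% or more at the single tested concentration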;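 note: wild-type TIM10 isogenic control strain grown at permissive 25 °C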
NLRP3 yeast inh: NALP3 inhibition in yeast | inhibition, % at 10 µM | hit rate 0.39% among 330,000 | Yeast reconstituted NLRP3/ASC/caspase-1, beta-gal luminescence, 24 h;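 active = inhibition of 50% or more; inactive = inhibition below 50%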
tim10-1 inh: tim10-1 yeast growth inhibition; hit rate 2.2% among 330,000; S. cerevisiae tim10-1 ts strain growth, BacTiter-Glo, 24 h; inhibition, % at 20 µM;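 active = inhibition of at least 40%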;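 note: mutant grown at 25 °C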
tim10-1 confirm: tim10-1 yeast growth inhibition, confirmed; shares compounds with tim10-1 inh; S. cerevisiae tim10-1 ts strain growth, BacTiter-Glo, 24 h; inhibition, % at 20 µM; hit rate 56% among 7,400; AID 463213;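 active = inhibition of yeast growth at or above a set limit in either of two repeat tests at 20 µM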;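 note: tim10-1 mutant grown at permissive 25 °C to find synthetic lethal compounds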
TIM10 conf: TIM10 yeast growth inhibition, confirmed; hit rate 63% among 4,600; S. cerevisiae tim10 strain growth, BacTiter-Glo luminescence, 24 h; AID 463215; shares compounds with TIM10 inh; inhibition, % at 10 µM;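 active = inhibition of yeast growth at or above a set limit in either of two replicates at 10 µM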; note: this counterscreen used the strain with wild-type TIM10
Of the large screens only hits and unclear results are named; the others gave an inactive call (follow-up assays come after a bar, where shown).

CCOc1ccc(CNC(=S)Nc2ccccc2)cc1Cl	none
O=S(=O)(c1ccc2nc(-c3ccccc3)[nH]c2c1)N1CCN(c2cccc(Cl)c2)CC1	none
N/C(=N\OC(=O)Cc1cccs1)c1ccc(Br)cc1	none
Cn1c(SCc2c(Cl)cccc2Cl)nnc1-c1cccs1	TIM10 inh 47.5, tim10-1 inh 48.4 | tim10-1 confirm 34.5 | TIM10 conf 33.6
CC12CCC(=O)N1C(C(=O)Nc1ccc(F)c(Cl)c1)CS2 (stereo not given)	none (no result: NALP1 yeast inh)
O=C(O)[C@H](Cc1ccccc1)NC(=O)N1CCN(c2ccccc2)CC1	none (no result: NALP1 yeast inh)
CCNC(=S)N/N=C(\C)c1ccc2ccccc2c1	TIM10 inh 53.5, tim10-1 inh 42.0 | tim10-1 confirm 31.0 | TIM10 conf 38.1
CN(C)CC(C(=O)c1ccccc1)c1ccccc1 (stereo not given)	TIM10 inh 51, tim10-1 inh 50 | tim10-1 confirm 57 | TIM10 conf 60
Cc1ccc(S(=O)(=O)NNC(=O)c2ccoc2C)cc1	none
O=C(c1ccccc1Nc1ccc(SC(F)F)cc1)N1CCCCCC1	TIM10 inh 51, tim10-1 inh 44 | tim10-1 confirm 34 | TIM10 conf 33
CCCC(=O)Nc1ccc(NC(=O)c2ccccc2)nc1	none (no result: NALP1 yeast inh)
CCn1c(SCC(=O)Nc2nc3ccccc3s2)nc2c(c1=O)SC(C)C2 (stereo not given)	none
Cc1ccsc1C(=O)N/N=C/C=C/c1ccccc1[N+](=O)[O-]	TIM10 inh 62, tim10-1 inh 48 | tim10-1 confirm 48 | TIM10 conf inactive
COc1ccc(-c2cccc(NC(=O)c3ccco3)c2)nn1	none (no result: NALP1 yeast inh)
CCOc1ccc2nc3ccc4[nH]onc4c3c2c1	TIM10 inh 48, tim10-1 inh 42 (no result: NALP1 yeast inh) | tim10-1 confirm 53 | TIM10 conf 53
Cc1nc(Nc2ccc(Cl)c(Cl)c2)sc1C(=O)Nc1ccccc1	TIM10 inh 52.6, tim10-1 inh 59.5 | tim10-1 confirm 32.4 | TIM10 conf 68.6
CCNC(=S)N/N=C(\C)c1ccc2ccccc2c1OC(F)F	TIM10 inh 55.8, tim10-1 inh 47.2 | tim10-1 confirm inactive | TIM10 conf 41.3
Oc1ccc(/C=N/NC(=S)NC2CC3CCC2C3)cc1 (stereo not given)	TIM10 inh 58, tim10-1 inh 42 | tim10-1 confirm inactive | TIM10 conf inactive
COC(=O)c1sc(NC(=O)c2c(F)cccc2F)c(C#N)c1C	TIM10 inh 41, tim10-1 inh 45 | tim10-1 confirm 38 | TIM10 conf inactive
O=C(O)CCC(=O)Nc1ccc(N=Nc2ccccc2)cc1	none (no result: tim23-1 inh, TIM10 inh, NLRP3 yeast inh, tim10-1 inh)
S=C(NCCN1CCOCC1)N/N=C/c1c2ccccc2cc2ccccc12	TIM10 inh 41.9, tim10-1 inh 56.7 | tim10-1 confirm 43.2 | TIM10 conf inactive
CN=C1N(C)C[C@@H]2[C@@H]3C(=O)N(C)C(=O)[C@@H]3[C@](C)(C(=O)OC)N12	none (no result: NALP1 yeast inh, NLRP3 yeast inh)
N/C(Cc1ccc(Cl)cc1Cl)=N\OC(=O)c1cccs1	TIM10 inh 85.7, tim10-1 inh 73.1 | tim10-1 confirm 37.3 | TIM10 conf 85.9
O=C(Nc1ccc(Oc2ccc(Br)cc2)cc1)C1=CC=CN2CCS(=O)(=O)N=C12	none (no result: NALP1 yeast inh)
O=C(NC(=S)Nc1ccccc1Br)C1CCCC1	none
Cc1cc(Br)c2c(c1)/C(=C/C(=O)c1cccs1)C(=O)N2	TIM10 inh 50, tim10-1 inh 47 | tim10-1 confirm 34 | TIM10 conf 68
COc1ccccc1C/C(N)=N/OC(=O)COc1cccc(C)c1	TIM10 inh 51, tim10-1 inh 43 | tim10-1 confirm inactive | TIM10 conf inactive
CCN(CC)S(=O)(=O)c1ccc(/C=C/C(=O)OCC(=O)N(C(C)C)C(C)C)cc1	none
CCCOC(=O)/C(=C\c1ccc([N+](=O)[O-])o1)NC(=O)c1ccccc1	TIM10 inh 54, tim10-1 inh 56 | tim10-1 confirm 47 | TIM10 conf inactive
Cc1cccc(N2CCN(S(=O)(=O)c3ccc(Cl)nc3)CC2C)c1 (stereo not given)	none (no result: NALP1 yeast inh)
c1ccc(C2Nc3ccccc3-c3nc4ccccc4n32)cc1 (stereo not given)	TIM10 inh 46.8, tim10-1 inh 40.8 | tim10-1 confirm inactive | TIM10 conf 34.7
CCCCCCC(=O)N(O)C1CC(=O)N(Cc2ccccc2)C1=O (stereo not given)	NALP1 yeast inh 47, TIM10 inh 43, tim10-1 inh 45 | tim10-1 confirm 41 | TIM10 conf inactive
Cc1ccc(C(=O)Nc2ccccc2C(=O)NCc2ccccc2)cc1	TIM10 inh 48, tim10-1 inh 47 | tim10-1 confirm 41 | TIM10 conf inactive
O=C(NCc1ccco1)c1csc(Nc2ccccc2Cl)n1	TIM10 inh 42, tim10-1 inh 52 | tim10-1 confirm 43 | TIM10 conf 30
C=CC[C@]12CC=CC(=O)[C@@]1(O)O[C@H](c1ccc(OC)c(OC)c1)[C@H]2C	TIM10 inh 42, tim10-1 inh 50 (no result: NALP1 yeast inh) | tim10-1 confirm 38 | TIM10 conf 43
O=c1cc(-c2ccccc2)n(S(=O)(=O)c2ccc3ccccc3c2)o1	TIM10 inh 64, tim10-1 inh 42 (no result: NALP1 yeast inh) | tim10-1 confirm 37 | TIM10 conf 44
CCCN1CCN(S(=O)(=O)c2ccc3c(c2)NC(=O)C(C)S3)CC1 (stereo not given)	none
Cc1ccc(O)c(-c2cc3ccccc3[nH]2)c1	TIM10 inh 46, tim10-1 inh 53 (no result: NALP1 yeast inh) | tim10-1 confirm 40 | TIM10 conf 47
CN(C)c1ccc(/C=C/C=N/Nc2nc(N3CCOCC3)nc(N3CCOCC3)n2)cc1	none
CC(C)CN(CC(C)C)S(=O)(=O)N1CCC(C(=O)NCc2ccc3c(c2)OCO3)CC1	none
CCc1nnc(NC(=O)c2oc3ccccc3c2COC(C)C)s1	none (no result: NALP1 yeast inh)
Cc1ccc(Oc2nnc(-c3cccs3)c3ccccc23)cc1C	TIM10 inh 46, tim10-1 inh 46 | tim10-1 confirm inactive | TIM10 conf inactive
COc1ccc(NC2CCCN(C(=O)c3ccc(C(C)=O)cc3)C2)cc1 (stereo not given)	none
Cc1ccc(NC(=O)c2cc(S(=O)(=O)NCCC3=CCCCC3)ccc2F)cc1	TIM10 inh 54, tim10-1 inh 50 | tim10-1 confirm 41 | TIM10 conf inactive
Cc1scc(-c2n[nH]c(=S)n2C(C)c2ccccc2)c1C (stereo not given)	TIM10 inh 42.6, tim10-1 inh 42.5 | tim10-1 confirm inactive | TIM10 conf inactive
O=C(COc1ccc2ccccc2c1)N/N=C/C1CC=CCC1 (stereo not given)	none
Cc1ccc(OCC(=O)Nc2c3c(nn2C(C)(C)C)CS(=O)(=O)C3)cc1	none
Cc1cc(C)n2nc(-c3cccc(Br)c3)cc2n1	none
O=C(c1ccco1)N1CCN(C(=O)c2ccc(CS(=O)c3ccc(Cl)cc3)o2)CC1 (stereo not given)	none
CCOc1ccc(S(=O)(=O)N/N=C2/CC(c3ccccc3)Oc3ccccc32)cc1 (stereo not given)	none
